# Measured values published in PubChem BioAssay.
# System: XIP peptide (Xip251-270)
# Experiment: small-molecule binders of XIP peptide, primary screen, biochemical, small-molecule microarray, fluorescence 635/667 nm, 0.5 µg/mL protein (AID 1183)
# Conditions: small-molecule microarray binding, fluorescence 635 nm; higher = more signal
row,Structure (SMILES),composite z-score
1,CCC=CCCC(OC(=O)c1ccc(Br)cc1)C1=CCCCC1=O (stereo unspecified),0.49
2,COc1ccc(O[C@H]2C=C[C@@H](c3ccccc3)O[C@@H]2CON=C2[C@H]3CCn4c(=O)n(-c5ccccc5)c(=O)n4[C@H]3[C@H](O)[C@@H]3O[C@H]23)cc1,0.742
3,CC(C)CON=C1[C@H]2CCn3c(=O)n(Cc4cc5c(cc4Cl)OCO5)c(=O)n3[C@H]2[C@H](O)[C@@H]2O[C@H]12,0.368
4,CCOC(=O)NN=C1C[C@@H](O)[C@@H](O)[C@@H]2[C@@H]3C(=O)N([C@@H](C)c4ccccc4)C(=O)[C@@H]3CC[C@H]12,-0.0286
5,O=C1C[C@@H](O)[C@@H](O)[C@@H]2[C@@H]3C(=O)N(C[C@@H]4CCCO4)C(=O)[C@@H]3CC[C@H]12,0.156
6,CO[C@H]1COC(=O)[C@@H]2CCCN2C(=O)CC=C[C@@H](C)[C@H](OC)COC(=O)[C@@H](OCc2ccccc2)C=C[C@@H]1C,0.789
7,CC(CCN1CCCc2nc(C)c(C)cc21)=NOC(C)CN1CCCCc2nc(C)c(C)cc21 (stereo unspecified),0.725
8,C[C@@H]1CC[C@H]2C(=O)O[C@@H](Cc3ccccc3)CN2[C@H]1c1ccc(Br)cc1,0.174
9,COC(=O)[C@H]1O[C@@H](c2c(OC)c(OC)c(C)c(OC)c2OC)[C@H](C)[C@@H](O)[C@H]1C,0.486
10,CC(C)(C)N1C(=O)[C@H]2[C@H]3[C@H](O)C=CC(=O)[C@@H]3CC[C@H]2C1=O,0.16
11,COC(=O)CC=C[C@H](C)[C@@H](OCc1cccc(Br)c1)[C@@H](C)[C@H](OC)C1CCCCC1,0.768
12,O=C1C[C@@H](O)[C@@H](O)[C@@H]2[C@@H]3C(=O)N(C[C@@H]4CCCO4)C(=O)[C@@H]3CC[C@@H]12,0.592
13,O=C1C[C@@H](O)[C@@H](O)[C@@H]2[C@@H]3C(=O)N(Cc4ccccc4)C(=O)[C@@H]3CC[C@@H]12,0.5
14,CC(=O)OC[C@H]1OC(ON=CC[C@@H]2C=C[C@H](OC(C)=O)[C@@H](COC(C)=O)O2)[C@H](OC(C)=O)[C@@H](OC(C)=O)[C@@H]1OC(C)=O (stereo partly specified),0.0849
15,COc1ccc(O[C@H]2C=C[C@@H](c3ccccc3)O[C@@H]2CON=C(C)CCN2CCc3nc(-c4ccccc4)c(-c4ccccc4)cc3C2)cc1,0.445
16,O=C(C=Cc1ccc2c(c1)OCO2)c1ccc(F)cc1,0.629
17,CCN1C(=O)[C@H]2[C@H]3[C@H](O)[C@H](O)CC(=NO[C@@H](C)c4cn([C@H](CO)Cc5ccccc5)nn4)[C@@H]3CC[C@H]2C1=O,0.814
18,C[C@H]1COC(=O)[C@@H]2CCCN2C(=O)[C@@H](C)COC(=O)[C@H](Cc2ccccc2)NC1=O,0.435

row,Structure (SMILES),composite z-score
1,CO[C@@H]1COC(=O)CC=C[C@H](C)[C@H](OC)COC(=O)[C@H](C)NC(=O)CC=C[C@H]1C,0.82
2,CC(C)C[C@H](NC(=O)CCC1CC(OC(=O)NCc2cccc3ccccc23)CC2(CCCC(COC(=O)NCc3ccccc3)O2)O1)C(=O)NCC(c1ccccc1)c1ccccc1 (stereo partly specified),0.673
3,Cc1ccc(S(=O)(=O)N[C@@H]2COC(=O)[C@@H](C)COC(=O)CC=C[C@H]2C)cc1,0.038
4,CO[C@@H]1COC(=O)[C@@H]2CCCN2C(=O)[C@@H](C)COC(=O)CC=C[C@H]1C,0.569
5,CCOC(=O)[C@H](Cc1ccccc1)NC(=O)CCC1CC(OC(=O)NCCc2ccc(F)cc2)CC2(CCCC(COC(=O)NCc3ccccc3)O2)O1 (stereo partly specified),0.283
6,CC(C)=CCCC(C)=CCON=C1C[C@@H](O)[C@@H](O)[C@@H]2[C@@H]3C(=O)N(c4cccc(Oc5ccccc5)c4)C(=O)[C@@H]3CC[C@@H]12,0.352
7,CCOC(=O)[C@H](CC(C)C)NC(=O)CCC1CC(OC(=O)NCCc2ccc(F)cc2)CC2(CCCC(COC(=O)NCCc3ccccc3OC)O2)O1 (stereo partly specified),0.578
8,CC(C)CON=C1C[C@@H](O)[C@@H](O)[C@@H]2[C@@H]3C(=O)N(C4CCCCC4)C(=O)[C@@H]3CC[C@@H]12,0.0112
9,CCc1cc2c(nc1CC)CCN(CCC(C)=NO[C@H](C)c1cn([C@H](CO)Cc3ccccc3)nn1)C2,0.284
10,CC(C)(C)N1C(=O)[C@H]2[C@H]3[C@H](O)[C@H](O)CC(=O)[C@H]3CC[C@H]2C1=O,0.556
11,COC(=O)CC=C[C@@H](C)[C@@H](C=NO[C@@H]1O[C@H](COC(C)=O)[C@@H](OC(C)=O)[C@H](OC(C)=O)[C@H]1OC(C)=O)NS(=O)(=O)c1ccc(C)cc1,0.203
12,C[C@@H](c1ccccc1)N1C(=O)[C@H]2[C@H]3[C@H](O)[C@H](O)CC(=O)[C@H]3CC[C@H]2C1=O,0.251
13,CC(=O)O[C@H]1C2=CO[C@H](C)[C@H]3[C@H]4C5=C([C@H](O)[C@H]6O[C@H]6C5=O)[C@H](OC4C)[C@@]23C(=O)[C@@H]2O[C@@H]21 (stereo partly specified),-0.406
14,O=C(NN=C1C[C@@H](O)[C@@H](O)[C@@H]2[C@@H]3C(=O)N(C[C@@H]4CCCO4)C(=O)[C@@H]3CC[C@@H]12)OCc1ccccc1,0.126
15,C=COC[C@@H]1CN2[C@@H](CC[C@@H](C)[C@@H]2c2ccc(Br)cc2)C(=O)O1,0.103
16,CC(C)CON=C1C[C@@H](O)[C@@H](O)[C@@H]2[C@@H]3C(=O)N(C[C@@H]4CCCO4)C(=O)[C@@H]3CC[C@@H]12,0.205
17,CC(C)(C)N1C(=O)[C@H]2[C@H]3[C@H](O)[C@H](O)CC(=NOCc4ccccc4)[C@H]3CC[C@H]2C1=O,-0.112
18,CCOC(=O)CCN1C(=O)[C@H]2[C@H]3[C@H](O)[C@H](O)CC(=NOCc4ccccc4)[C@H]3CC[C@H]2C1=O,-0.0274
